# The list is not random: actives were taken first. Their share in the collection is about 21%.
# D3 antag = qHTS of D3 Dopamine Receptor Antagonist: qHTS; D3R cells, DiscoveRx beta-arrestin luminescence, antagonist mode; active compounds read low; max response, negative = inhibition, %; 360,000 tested, 2.5% active; AID 652054, 2013; in the data active means max response below about -50%; inconclusive means no clear call, values can overlap the other calls
# Target sequence (P35462 whole entry, looked up): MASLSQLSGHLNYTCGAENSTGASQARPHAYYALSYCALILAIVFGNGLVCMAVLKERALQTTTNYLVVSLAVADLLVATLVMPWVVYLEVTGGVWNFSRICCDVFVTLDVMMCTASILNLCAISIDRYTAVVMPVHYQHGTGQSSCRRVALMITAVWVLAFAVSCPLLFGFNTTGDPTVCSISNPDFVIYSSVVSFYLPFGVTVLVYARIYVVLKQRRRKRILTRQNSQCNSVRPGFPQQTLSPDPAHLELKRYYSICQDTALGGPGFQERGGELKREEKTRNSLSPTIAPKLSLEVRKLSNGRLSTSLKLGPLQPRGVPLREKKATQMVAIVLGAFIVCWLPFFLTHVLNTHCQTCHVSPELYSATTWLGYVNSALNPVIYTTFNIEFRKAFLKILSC
#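 Cells expressing the human receptor were seeded at 1500 cells/well, incubated overnight at 37 degrees C in 5% CO2, then exposed to library compounds with dopamine controls for 90 minutes at 37 degrees C before luminescent detection.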
# D3 ag = qHTS of D3 Dopamine Receptor Agonist: qHTS; AID 652048, 2013; max activation, %; D3R DiscoveRx beta-arrestin cells, luminescence, 90 min; 410,000 tested, 0.58% active; D(3) dopamine receptor (Homo sapiens), P35462; in the data active means max activation above about 30%
#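 Agonist mode: compounds and dopamine controls were applied to plated cells for 90 min at 37 degrees C after an overnight attachment at 1500 cells/well. Luminescent read-out followed 30 - 60 minutes at room temperature with DiscoveRx detection reagent.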
# TDP1 cell CPT = qHTS for Inhibitors of human tyrosyl-DNA phosphodiesterase 1 (TDP1): qHTS in cells in presence of CPT; 420,000 tested, 12% active; chicken DT40 Tdp1-/-;hTDP1 cells + 20 nM CPT, ATP luminescence, 48 h; Potency, µM (titrated, usually from 46.2 µM), usual class: inhibitors; further: nearly all actives have a fitted effect of over 55% in size
#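 Chicken DT40 Tdp1-/- cells stably complemented with human TDP1 were seeded at 400 cells/well in medium containing 20 nM camptothecin, exposed to pin-transferred compounds, and grown at 37 °C for at least 48 hr. Viability was read as ATP luminescence.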
# ClpP mod = qHTS Assay for Activators of ClpP; ATP-dependent Clp protease proteolytic subunit (Bacillus subtilis (strain 168)), P80244; purified B. subtilis ClpP, FRET peptide cleavage, 20 min; 340,000 tested, 1.9% active; Potency, µM (titrated, usually from 57.5 µM); active means well fitted falling curve with a large enough effect; inconclusive means small, poorly fitted or top-dose-only effect; inactive means no such curve, though single readings can be large or run the other way; further: the source files actives as falling curves though it sought activators and does not explain the sign; nearly all actives have a fitted effect of over 65% in size
# Target sequence (P80244 whole entry, looked up): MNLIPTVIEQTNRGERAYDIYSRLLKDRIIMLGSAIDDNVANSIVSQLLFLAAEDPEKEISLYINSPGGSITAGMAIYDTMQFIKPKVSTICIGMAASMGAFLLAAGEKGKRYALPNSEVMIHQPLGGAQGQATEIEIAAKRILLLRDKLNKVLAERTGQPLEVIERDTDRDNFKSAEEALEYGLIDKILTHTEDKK
#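 ClpP 10 microg/mL final, pH 8 Tris/KCl buffer with BSA, glycerol, Tween-20; compound pinned in; FRET-FV substrate; RT 20 min; Ex320/Em430; ΔFRET vs ADEP 5.8 microM, DMSO, no enzyme.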
# IL1B secr inh = qHTS for Inhibitors of Inflammasome Signaling: IL-1-beta AlphaLISA Primary Screen | THP-1 LPS/ATP IL-1B secretion, AlphaLISA, 16 h; active compounds read low | activity change, % at 57.5 µM | 360,000 tested, 4.7% active | AID 743279, 2014; in the data active means activity change below about -50%; inconclusive means mostly about -30% to -49%
#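 Secreted IL-1B measured by AlphaLISA bead assay after 16 h compound exposure of THP-1 cells; compounds (final up to 57.5 uM) added 1 h before LPS (250 ng/mL) and ATP (1.25 mM) stimulation; lower signal means less secretion.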
# TDP1 cell noCPT = qHTS for Inhibitors of human tyrosyl-DNA phosphodiesterase 1 (TDP1): qHTS in cells in absence of CPT; 420,000 tested, 15% active; DT40 Tdp1-/- hTDP1 cells, no CPT, ATP luminescence, 48 h; Potency, µM (titrated, usually from 46.2 µM), usual class: inhibitors; further: nearly all actives have a fitted effect of over 55% in size
#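 Growth of hTDP1-complemented DT40 Tdp1-knockout cells is measured by ATP luminescence after at least 48 hr compound exposure at 37 °C, with DMSO substituting for the 20 nM CPT used in the parallel screen.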
# Numbers stand for hits; 0 = inactive; ? = inconclusive; - = no result shown; [ ] = remark or other dose. Unless noted, the call rests on the fitted dose curve; in most records, active means well fitted inhibition curve with a large enough effect; inconclusive means small, poorly fitted or top-dose-only effect; inactive means flat fitted curve, though single readings scatter.
SMILES,D3 antag,D3 ag,TDP1 cell CPT,ClpP mod,IL1B secr inh,TDP1 cell noCPT
CCN(CC(=O)Nc1cccc(OC)c1)C(=O)c1ccco1,0,0,0,0,0,0
Cc1ccc(C(=O)Nc2ccc3c(c2)OCO3)cc1S(=O)(=O)N1CCCC1,0,0,?,0,0,7.3µM
OC(CN1CCN(c2ccccn2)CC1)Cn1c2ccc(Cl)cc2c2cc(Cl)ccc21 (stereo unspecified),0,45,?,0,0,?
CCOc1ccccc1C1N=C(N)Nc2nc3ccccc3n21 (stereo unspecified),-,0,0,0,-,0
CCNc1ncc2nc(-c3ccccc3)c(=O)n(Cc3cccc(OC)c3)c2n1,-,-,0,-,-,0
COc1ccc(-n2c(-c3ccc(Cl)cc3)c[n+]3c2CCCCC3)cc1,0,0,0.82µM,0,0,0.73µM
COc1cccc(-c2ccc3ncnc(NCCNC(C)=O)c3c2)c1,-,-,15µM,-,-,?
Cc1ccccc1C(=O)n1nc(-c2cccnc2)nc1NCc1ccc(F)cc1,-,0,?,0,-,?
O=[N+]([O-])c1ccc(CN2CCN(c3ccc([N+](=O)[O-])cc3)CC2)cc1,0,0,?,?,-53.6,18.4µM
CC(C)(O)CC[C@@H](O)[C@](C)(O)[C@H]1CC[C@@]2(O)C3=CC(=O)[C@@H]4C[C@@H](O)[C@@H](O)C[C@]4(C)[C@H]3CC[C@]12C,0,0,0,0,0,0
COc1cn(CC(=O)Nc2c(C)cc(C)cc2C)c(CN2CCCCC2)cc1=O,-,0,0,0,-,0
CCOc1ccc(C(=O)NCC(=O)N2CCN(c3ccccc3O)CC2)cc1,0,0,0,-,0,0
CCCCNC(=O)[C@]1(C)CCC[C@@]2(C)C3CC[C@@]4(C)C[C@]3(CCC21)CC4=O (stereo partly specified),0,0,0,0,0,?
CC1(OC(=O)C2CCCC2)C(=O)C=C2C=C(c3ccsc3)N(C3CCCC3)C=C2C1=O (stereo unspecified),0,0,?,0,0,?
COc1ccc(S(=O)(=O)NNC(=O)C2Cc3c(ccc4ccccc34)O2)cc1 (stereo unspecified),0,0,16.4µM,0,0,20.6µM
O=C(CSc1nnnn1-c1ccc(Cl)cc1)Nc1cccnc1Cl,0,0,23µM,0,0,?
Cc1cc(C(=O)N2CCc3ccccc32)n(-c2ccccc2)n1,?,0,?,0,0,18µM
COc1ccccc1-c1coc2c(CN3CCCC(C)C3)c(O)ccc2c1=O (stereo unspecified),0,0,?,0,0,0
COc1cccc(-c2nc(CS(=O)(=O)CC(=O)Nc3ccc(C)c(Cl)c3)c(C)o2)c1,-,0,0,0,-,0
COc1cc2c(cc1OC)C(=O)N1[C@H]3c4cc(C)ccc4OC[C@@H]3[C@H](c3ccccc3)[C@]1(C)C(=O)N2,0,0,18µM,0,-51,21µM
O=C(NC1(C(=O)NC2CCCCC2)CCCCC1)c1ccccn1,0,0,0,0,0,0
Cc1ccc(/C=N/NC(=O)c2cc(-c3ccc(C)o3)[nH]n2)cc1,0,0,13µM,-,0,15µM
Cc1sc2nc(C)n(/N=C/c3ccccc3O)c(=O)c2c1C,0,35,0,0,0,0
CCc1cc2c(COC(=O)c3cccc(NS(C)(=O)=O)c3)cc(=O)oc2cc1O,0,0,16.4µM,-,0,10.3µM
CCCn1c(=O)[nH]c(=O)c2c1nc(-c1ccccc1OC(F)F)n2CCOC,0,0,0,25µM,0,0
SMILES,D3 antag,D3 ag,TDP1 cell CPT,ClpP mod,IL1B secr inh,TDP1 cell noCPT
CCc1cccc(NC(=O)Cn2nc(-c3ccc(OC)cc3)ccc2=O)c1,-,0,0,0,-,?
CN(Cc1cccc(Cl)c1Cl)C(=O)c1cccc(S(=O)(=O)N2CCN(Cc3ccccc3)CC2)c1,0,0,?,0,0,16µM
CC(C)(C)NC(=O)C(c1ccc(O)cc1)N(C(=O)CCC(=O)Nc1ccccn1)c1ccc(F)cc1 (stereo unspecified),0,0,0,-,0,0
CC1=C(C(=O)Nc2ccccc2)C(c2ccco2)C(C#N)=C(SCC(=O)OC(C)C)N1 (stereo unspecified),0,58.5,?,0,0,?
Cc1ccc2c(c1)-c1c(cnn1CC(=O)N1CCN(c3cccc(C(F)(F)F)c3)CC1)CO2,-,0,?,0,-,?
Cc1cc(NC(=O)OC(C)(C)C)c(-n2nnnc2C(C(=O)c2ccc3c(c2)OCO3)N2CCN(c3ccccn3)CC2)cc1C (stereo unspecified),0,0,23.1µM,0,0,16.4µM
CCC(CC)C(=O)Nc1cccc(-c2ccc3nncn3n2)c1,0,0,0,0,0,0
COc1ccc(C(Nc2cc(C)ccn2)c2ccc3ccc(C)nc3c2O)cc1 (stereo unspecified),-77,0,?,-,0,?
CCOC(=O)N1CCN(S(=O)(=O)c2ccc3c(c2)CCN3C(=O)C2CC2)CC1,0,0,0,0,0,0
CCOC(=O)c1sc2nc3n(c(=O)c2c1C)CCC(C)CC3 (stereo unspecified),0,0,?,0,?,?
Cc1cccc(NC(=S)NC2CCN(Cc3ccccc3)CC2)c1C,-53,0,?,0,0,?
Cc1cc(Nc2ccccc2C(=O)O)ccc1Cl,-,0,0,-,-,0
COc1cc(CNC2CCCC2)cc(Cl)c1OCc1ccccc1Cl,0,0,23.1µM,0,-93.8,23.1µM
O=C(N/N=C/c1cccc(Oc2ccccc2)c1)c1cccc(Br)c1,0,0,?,0,0,21µM
COc1ccc(CNC(=O)Nc2ccc3c(c2)N(C)C(=O)c2ccccc2S3)cc1,-,0,?,0,-,21µM
Cc1ccc(C(=O)N[C@H](C(=O)Nc2sccc2C(N)=O)C(C)C)cc1,0,0,0,-,0,?
Cc1[nH]n(-c2ccc([N+](=O)[O-])cc2)c(=O)c1C=NCC1CCCO1 (stereo unspecified),0,0,10µM,-,0,10µM
Nc1ccccc1O,0,0,?,0,0,16.4µM
COc1ccccc1C(=O)Nc1ncc2c(n1)CC(c1ccco1)CC2=O (stereo unspecified),0,0,?,0,0,?
O=C(COc1ccc(Cl)cc1)Nc1sc2c(c1C(=O)Nc1cccc(Cl)c1)CCCC2,-,0,18µM,0,-,7.3µM

# Screening data deposited in PubChem BioAssay by National Center for Advancing Translational Sciences (NCATS).
